Test [1] in a line: NCI Yeast Anticancer Drug Screen. Data for the rad50 strain (AID 155).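 Further: 0% = growth of vehicle-only cultures of the same strain.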 The settings on record: S. cerevisiae rad50 strain growth inhibition, hits give high values. The essentials: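 Readout: growth inhibition relative to vehicle-treated cultures. Compound exposure was carried out in a genetically defined yeast strain deficient in DNA damage repair.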
Test [2] in a line: NCI Yeast Anticancer Drug Screen. Data for the mec2-1 strain (AID 157). The settings on record: S. cerevisiae mec2-1 strain, hits give high values. The essentials: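 Using mec2-1 yeast: add compound, measure growth, express inhibition versus vehicle-treated cultures.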
The nature of test [3]: NCI Yeast Anticancer Drug Screen. Data for the sgs1 mgt1 strain (AID 161).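 Further: 0% = growth of cultures given vehicle only.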 Particulars: S. cerevisiae sgs1 mgt1 strain, hits give high values. In short, it runs like this:
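Percent growth inhibition was derived by comparing compound-exposed mutant yeast with vehicle-exposed cultures. The strain carries alterations in DNA damage repair.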

Test [4] is described as follows: NCI Yeast Anticancer Drug Screen. Data for the cln2 rad14 strain (AID 165).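 Further: 0% = growth equal to vehicle treated cultures.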 Particulars: S. cerevisiae cln2 rad14 strain, hits give high values. The essentials:
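Yeast strain cln2 rad14, bearing defects in cell cycle control and DNA repair, serves as the test system; values reflect growth inhibition compared with vehicle.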

A short description of test [5]: NCI Yeast Anticancer Drug Screen. Data for the bub3 strain (AID 167). The settings on record: S. cerevisiae bub3 mutant strain, hits give high values. The essentials:
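Readout: yeast growth inhibition, expressed relative to vehicle-only wells. The test organism is a mutant strain from a panel with lesions in DNA repair or checkpoint genes.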

Test [6] can be described thus: NCI Yeast Anticancer Drug Screen. Data for the mlh1 rad18 strain (AID 175). Particulars: S. cerevisiae mlh1 rad18 strain growth inhibition, hits give high values. The essentials: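 Steps: expose repair-defective yeast to compound; measure growth; express inhibition against vehicle-treated controls.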
The mark [7] stands for this setting: at 5.0 µM (retest, dose inferred, filed as 0.5).
The mark [8] stands for this setting: at 50.0 µM (retest, dose inferred, filed as 5.0).

This is part of a sample that, as a whole, favours compounds with a hit. Of some 79,000 tested, about 15% had one in any assay. Values without a mark were called inactive. Activity calls are given as the source filed them. No stated cut-off is given here; in the data, active means growth inhibition above about 70%; inactive means the rest.

Take `C/C(=N/O)c1cccc(C(F)(F)F)c1`: the growth inhibition is -150% in test [1] (setting [7]); -146% in test [1] (setting [8]); 7.15% in test [1] (at 50.0 µM); -50% in test [2] (setting [7]); -58% in test [2] (setting [8]); 14.3% in test [2] (at 50.0 µM). Besides, the growth inhibition in test [3] (setting [7]) was -64%; in test [3] (setting [8]), -63%; in test [3] (at 50.0 µM), -6.55%; in test [4] (setting [7]) it was -63%; in test [4] (setting [8]), -84%; in test [4] (at 50.0 µM), 35.6%. Moreover, the growth inhibition in test [5] (setting [7]) was -66%; in test [5] (setting [8]), -92%; in test [5] (at 50.0 µM) it was 34.6%; in test [6] (setting [7]), -128%; in test [6] (setting [8]), -127%; in test [6] (at 50.0 µM) it was 19.2%.
In the case of `O=C(CSc1nccc(=O)[nH]1)c1ccccc1`, the growth inhibition was 2% in test [1] (setting [7]); 24% in test [1] (setting [8]); 89.4% (active) in test [1] (at 50.0 µM); 1% in test [2] (setting [7]); 38% in test [2] (setting [8]); 81.7% (active) in test [2] (at 50.0 µM). Besides, the growth inhibition is 5% in test [3] (setting [7]); 7% in test [3] (setting [8]); 60.1% in test [3] (at 50.0 µM); -5% in test [4] (setting [7]); 4% in test [4] (setting [8]); 32.4% in test [4] (at 50.0 µM). Moreover, the growth inhibition in test [5] (setting [7]) is -2%; in test [5] (setting [8]) it was 40%; in test [5] (at 50.0 µM), 86% (active); in test [6] (setting [7]) it was 4%; in test [6] (setting [8]), 52%; in test [6] (at 50.0 µM), 40.8%.
`Cc1[nH]nc(C(F)(F)F)c1N=NN1CCOCC1`: the growth inhibition in test [1] (setting [7]) was 62%; in test [1] (setting [8]), 99% (active); in test [1] (at 50.0 µM), 99.2% (active); in test [2] (setting [7]), 89% (active); in test [2] (setting [8]) it was 99% (active); in test [2] (at 50.0 µM), 99.7% (active). Further, the growth inhibition in test [3] (setting [7]) was 55%; in test [3] (setting [8]), 99% (active); in test [3] (at 50.0 µM), 99.5% (active); in test [4] (setting [7]), 47%; in test [4] (setting [8]), 99% (active); in test [4] (at 50.0 µM) it was 99.5% (active). For the same compound, the growth inhibition was 19% in test [5] (setting [7]); 99% (active) in test [5] (setting [8]); 99.4% (active) in test [5] (at 50.0 µM); 79% (active) in test [6] (setting [7]); 99% (active) in test [6] (setting [8]); 99.5% (active) in test [6] (at 50.0 µM).
`O=[N+]([O-])c1ccc(NS(=O)(=O)c2ccccc2)c(NS(=O)(=O)c2ccccc2)c1`: the growth inhibition in test [1] (setting [7]) is 15%; in test [1] (setting [8]) it was 75% (active); in test [1] (at 50.0 µM), 81.5% (active); in test [2] (setting [7]) it was 14%; in test [2] (setting [8]) it was 76% (active); in test [2] (at 50.0 µM), 73.4% (active). In addition, the growth inhibition in test [3] (setting [7]) was 20%; in test [3] (setting [8]) it was 81% (active); in test [3] (at 50.0 µM), 83.2% (active); in test [4] (setting [7]), 27%; in test [4] (setting [8]) it was 32%; in test [4] (at 50.0 µM), 82.1% (active). Further, the growth inhibition is 6% in test [5] (setting [7]); 43% in test [5] (setting [8]); 80.1% (active) in test [5] (at 50.0 µM); 11% in test [6] (setting [7]); 90% (active) in test [6] (setting [8]); 71.7% (active) in test [6] (at 50.0 µM).
As for `Nc1ccc2c(c1)[nH]c(=O)c1ccc(Cl)cc12`, the growth inhibition in test [1] (setting [7]) was -63%; in test [1] (setting [8]) it was 94% (active); in test [1] (at 50.0 µM) it was 98.2% (active); in test [2] (setting [7]) it was -32%; in test [2] (setting [8]), 82% (active); in test [2] (at 50.0 µM), 90.5% (active). Further, the growth inhibition in test [3] (setting [7]) was -32%; in test [3] (setting [8]), 83% (active); in test [3] (at 50.0 µM), 93.1% (active); in test [4] (setting [7]) it was -30%; in test [4] (setting [8]) it was 85% (active); in test [4] (at 50.0 µM) it was 92.5% (active). Also, the growth inhibition in test [5] (setting [7]) is -52%; in test [5] (setting [8]), 91% (active); in test [5] (at 50.0 µM), 78.9% (active); in test [6] (setting [7]), -56%; in test [6] (setting [8]), 93% (active); in test [6] (at 50.0 µM), 97% (active).
In the case of `COc1nc(NC2OCC(O)C(O)C2O)c(Cl)c(=O)n1C` (stereo not given), the growth inhibition was 0% in test [1] (setting [7]); -1% in test [1] (setting [8]); -15.4% in test [1] (at 50.0 µM); -1% in test [2] (setting [7]); -5% in test [2] (setting [8]); -3.7% in test [2] (at 50.0 µM). For the same compound, the growth inhibition in test [3] (setting [7]) is -2%; in test [3] (setting [8]), -3%; in test [3] (at 50.0 µM), 11.4%; in test [4] (setting [7]), -1%; in test [4] (setting [8]), -3%; in test [4] (at 50.0 µM) it was 30.4%. Also, the growth inhibition in test [5] (setting [7]) is -2%; in test [5] (setting [8]), -4%; in test [5] (at 50.0 µM), 10.2%; in test [6] (setting [7]), -5%; in test [6] (setting [8]) it was -7%; in test [6] (at 50.0 µM) it was -7.85%.
Turning to `COC(=O)C1=C(NC(=O)Nc2ccc(Cl)cc2)OC(C)(C)C1c1ccc(Cl)cc1` (stereo not given), the growth inhibition is 87% (active) in test [1] (setting [7]); 88% (active) in test [1] (setting [8]); 96.5% (active) in test [1] (at 50.0 µM); 94% (active) in test [2] (setting [7]); 94% (active) in test [2] (setting [8]); 98% (active) in test [2] (at 50.0 µM). Also, the growth inhibition is 85% (active) in test [3] (setting [7]); 92% (active) in test [3] (setting [8]); 97.1% (active) in test [3] (at 50.0 µM); 80% (active) in test [4] (setting [7]); 87% (active) in test [4] (setting [8]); 94.8% (active) in test [4] (at 50.0 µM). Besides, the growth inhibition in test [5] (setting [7]) was 89% (active); in test [5] (setting [8]), 89% (active); in test [5] (at 50.0 µM) it was 95.4% (active); in test [6] (setting [7]), 85% (active); in test [6] (setting [8]), 89% (active); in test [6] (at 50.0 µM) it was 96.8% (active).
On to `COc1ccc(CCC2(C)OCCC(C)O2)cc1` (stereo not given), for which the growth inhibition in test [1] (setting [7]) is 12%; in test [1] (setting [8]) it was 92% (active); in test [1] (at 50.0 µM), -13.5%; in test [2] (setting [7]) it was 13%; in test [2] (setting [8]), 96% (active); in test [2] (at 50.0 µM), -6.35%. In addition, the growth inhibition was 16% in test [3] (setting [7]); 91% (active) in test [3] (setting [8]); -4.35% in test [3] (at 50.0 µM); 10% in test [4] (setting [7]); 95% (active) in test [4] (setting [8]); 28.6% in test [4] (at 50.0 µM). Also, the growth inhibition in test [5] (setting [7]) was -3%; in test [5] (setting [8]), 76% (active); in test [5] (at 50.0 µM), -16.1%; in test [6] (setting [7]), 19%; in test [6] (setting [8]), 94% (active); in test [6] (at 50.0 µM), -26.8%.
Turning to `CSCCC(NC(=O)C(CCSC)NS(=O)(=O)Cc1ccccc1)C(=O)O` (stereo not given), the growth inhibition in test [1] (setting [7]) was -6%; in test [1] (setting [8]), -4%; in test [1] (at 50.0 µM), 98.9% (active); in test [2] (setting [7]) it was -4%; in test [2] (setting [8]), -3%; in test [2] (at 50.0 µM) it was 99.6% (active). Also, the growth inhibition was -6% in test [3] (setting [7]); -6% in test [3] (setting [8]); 48.5% in test [3] (at 50.0 µM); -2% in test [4] (setting [7]); -12% in test [4] (setting [8]); 98.7% (active) in test [4] (at 50.0 µM). Moreover, the growth inhibition in test [5] (setting [7]) is -4%; in test [5] (setting [8]), -3%; in test [5] (at 50.0 µM) it was 99.2% (active); in test [6] (setting [7]), -4%; in test [6] (setting [8]), -5%; in test [6] (at 50.0 µM) it was 99.2% (active).
As to `CN(C)CCC(=O)[C@@]1(O)CC[C@H]2[C@@H]3CC=C4C[C@@H](O)CC[C@]4(C)[C@H]3CC[C@@]21C`, the growth inhibition in test [1] (setting [7]) is 25%; in test [1] (setting [8]) it was 70% (active); in test [1] (at 50.0 µM) it was 44.1%; in test [2] (setting [7]), 11%; in test [2] (setting [8]), 63%; in test [2] (at 50.0 µM), 75.4% (active). In addition, the growth inhibition is 20% in test [3] (setting [7]); 71% (active) in test [3] (setting [8]); 58.1% in test [3] (at 50.0 µM); 8% in test [4] (setting [7]); 34% in test [4] (setting [8]); -18% in test [4] (at 50.0 µM). For the same compound, the growth inhibition in test [5] (setting [7]) was -1%; in test [5] (setting [8]), 59%; in test [5] (at 50.0 µM) it was 49.1%; in test [6] (setting [7]), 16%; in test [6] (setting [8]), 68%; in test [6] (at 50.0 µM) it was 65.5%.
